Records with an inconclusive call do not appear. Active and inactive are the calls of the source. Unless noted, calls follow the shape of the dose curve; as a rule, active = well fitted curve in the direction sought with a large enough effect in the repeat runs; inconclusive = weak or mixed curves; inactive = no such curve, though single readings can be large; an effect the other way counts as inactive or inconclusive.
Key:
[1] = qHTS assay to test for compound auto fluorescence at 535 nm (green) in HEK293 cells (AID 720680)
[2] = qHTS assay to test for compound auto fluorescence at 460 nm (blue) in HEK293 cell free culture (AID 720681)
In short: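 Test compounds were pinned into cell-free culture medium (DMEM with 10% FBS) and fluorescence was read directly at Ex/Em 405/460 nm. Signals were expressed as fluorescence equivalents of triamterene, with DMSO vehicle as control.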

[3] = qHTS assay to test for compound auto fluorescence at 535 nm (green) in HEK293 cell free culture (AID 720682)
In short: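 Using fluorescein as calibrant, autofluorescence was quantified at 485/535 nm in cell-free DMEM containing 10% FBS after pintool addition of compound or vehicle.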

[4] = qHTS assay to test for compound auto fluorescence at 590 nm (red) in HEK293 cell free culture (AID 720683)
In short: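 Tox21 10K library compounds were pinned into cell-free DMEM with 10% FBS and fluorescence was read at excitation 540 nm. Activity is expressed as Rose Bengal sodium equivalency.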

[5] = qHTS assay to test for compound auto fluorescence at 590 nm (red) in HepG2 cell free culture (AID 720684)
In short: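 Readout: intrinsic compound fluorescence at 590 nm emission after 540 nm excitation, scaled to Rose Bengal sodium. Matrix was cell-free MEM with 10% FBS; DMSO vehicle wells served as control.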

[6] = qHTS assay to test for compound auto fluorescence at 460 nm (blue) in HepG2 cell free culture (AID 720685)
In short: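 Cell-free plates of MEM plus 10% FBS received 23 nL compound or DMSO vehicle; blue-channel (405/460 nm) intensity scored against triamterene as reference fluorophore.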

[7] = qHTS assay to test for compound auto fluorescence at 535 nm (green) in HepG2 cell free culture (AID 720686)
[8] = qHTS assay to test for compound auto fluorescence at 460 nm (blue) in HepG2 cells (AID 720687)
In short: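 Cells (2,000/well in MEM with 10% FBS) attached overnight at 37 C, then were exposed to compound or DMSO for 1 hr at 37 C, 5% CO2. Fluorescence read at Ex/Em 405/460 nm, expressed as triamterene-equivalent signal.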

[9] = qHTS assay to identify small molecule antagonists of the glucocorticoid receptor (GR) signaling pathway - cell viability counter screen (AID 720693); also: nearly all actives have a fitted effect of over 55% in size; also: potency is read from the fitted curve at half-maximal effect
[10] = qHTS assay for identifying genotoxic compounds that show differential cytotoxicity against isogenic chicken DT40 cell lines with known DNA damage response pathways - wild type cell line (AID 743012); also: nearly all actives have a fitted effect of over 60% in size; also: potency is read from the fitted curve at half-maximal effect
In short: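 Viability by ATP luminescence (CellTiter-Glo, 30 min RT) after 40 h compound treatment at 37 C/5% CO2, using 300 parental DNA repair-proficient DT40 cells per well.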

[11] = qHTS assay for identifying genotoxic compounds that show differential cytotoxicity against isogenic chicken DT40 cell lines with known DNA damage response pathways - Rev3 mutant cell line (AID 743014); also: nearly all actives have a fitted effect of over 55% in size; also: potency is read from the fitted curve at half-maximal effect
[12] = qHTS assay for identifying genotoxic compounds that show differential cytotoxicity against isogenic chicken DT40 cell lines with known DNA damage response pathways - Rad54/Ku70 mutant cell line (AID 743015); also: nearly all actives have a fitted effect of over 60% in size; also: potency is read from the fitted curve at half-maximal effect
[13] = qHTS assay to identify small molecule antagonists of the androgen receptor (AR) signaling pathway - cell viability counter screen (AID 743033; also: nearly all actives have a fitted effect of over 45% in size; also: potency is read from the fitted curve at half-maximal effect)
[14] = target: Androgen receptor (Homo sapiens) (UniProt P10275); assay: qHTS assay to identify small molecule agonists of the androgen receptor (AR) signaling pathway using the MDA cell line (AID 743040; also: nearly all actives have a fitted effect of over 20% in size; also: potency is read from the fitted curve at half-maximal effect)
In short: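 Agonist activity is measured as luciferase luminescence in human MDA-kb2 cells whose MMTV reporter responds to both AR and GR. Compounds in DMSO incubate 16 h at 37C, 0% CO2, and ONE-Glo is read after 30 min.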

[15] = target: Androgen receptor (Homo sapiens) (UniProt P10275); assay: qHTS assay to identify small molecule antagonists of the androgen receptor (AR) signaling pathway using the MDA cell line (AID 743042; also: nearly all actives have a fitted effect of over 55% in size)
In short: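 MDA-kb2 cells (human breast carcinoma, stably carrying an MMTV-luciferase reporter responsive to AR and GR) were plated at 3,000 cells/well and preincubated 5 hr at 37C, then given compound plus R1881 agonist for 16 h. ONE-Glo luminescence was read.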

[16] = qHTS assay to identify small molecule antagonists of the androgen receptor (AR) signaling pathway using the MDA cell line - cell viability counter screen (AID 743041; also: nearly all actives have a fitted effect of over 45% in size; also: potency is read from the fitted curve at half-maximal effect)
In short: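 qHTS viability read-out; MDA-kb2 AR-luc; R1881-stimulated; 16 h exposure at 37C, 0% CO2; CellTiter-Fluor, 30 min; fluorescence intensity.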

[17] = target: Androgen receptor (Homo sapiens) (UniProt P10275); assay: qHTS assay to identify small molecule agonists of the androgen receptor (AR) signaling pathway (AID 743036; active = well fitted activation curve with a large enough effect in the signal ratio in the repeat runs, with a control signal flat, not every such curve was filed as active; the % refers to the signal ratio)
In short: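 In this Tox21 qHTS, 2,000 HEK293 AR-bla cells per well were incubated with compounds for 16 h at 37C and 5% CO2. Fluorescence intensity was recorded 2 h after adding LiveBLAzer B/G FRET substrate at room temperature.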

Measured: Potency

Sequence of Androgen receptor (Homo sapiens) (P10275 whole entry, looked up): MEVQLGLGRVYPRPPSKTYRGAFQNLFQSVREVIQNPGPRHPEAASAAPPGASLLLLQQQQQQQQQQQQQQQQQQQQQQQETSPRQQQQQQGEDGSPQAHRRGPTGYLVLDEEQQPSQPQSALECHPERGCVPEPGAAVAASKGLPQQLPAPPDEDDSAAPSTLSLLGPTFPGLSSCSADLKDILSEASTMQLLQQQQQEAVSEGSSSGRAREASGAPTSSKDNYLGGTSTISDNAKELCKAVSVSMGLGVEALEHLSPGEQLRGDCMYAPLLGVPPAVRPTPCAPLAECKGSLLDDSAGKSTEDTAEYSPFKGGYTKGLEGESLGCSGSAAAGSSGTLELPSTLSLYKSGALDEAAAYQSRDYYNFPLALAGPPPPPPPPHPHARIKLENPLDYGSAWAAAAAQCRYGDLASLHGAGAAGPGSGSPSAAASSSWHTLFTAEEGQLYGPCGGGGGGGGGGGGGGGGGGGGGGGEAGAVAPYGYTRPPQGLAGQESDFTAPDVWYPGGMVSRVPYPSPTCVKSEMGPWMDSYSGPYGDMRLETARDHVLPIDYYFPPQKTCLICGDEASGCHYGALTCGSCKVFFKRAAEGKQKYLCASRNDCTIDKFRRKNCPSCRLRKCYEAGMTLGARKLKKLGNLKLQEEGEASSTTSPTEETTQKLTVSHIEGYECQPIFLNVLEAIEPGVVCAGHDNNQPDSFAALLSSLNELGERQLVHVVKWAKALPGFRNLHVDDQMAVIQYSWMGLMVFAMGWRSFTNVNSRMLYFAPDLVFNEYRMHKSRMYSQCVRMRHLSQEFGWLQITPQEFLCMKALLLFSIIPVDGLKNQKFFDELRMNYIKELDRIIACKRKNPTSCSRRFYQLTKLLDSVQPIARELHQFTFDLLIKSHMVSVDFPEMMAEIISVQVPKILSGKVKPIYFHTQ

O=C1c2ccccc2C(=O)C1c1ccc(Cl)cc1
not listed: [16] | [17]
inactive: all other assays above

Nc1nc2[nH]cc(CCc3ccc(C(=O)N[C@@H](CCC(=O)O)C(=O)O)cc3)c2c(=O)[nH]1
active: [10] 0.0266 µM | [11] 0.0119 µM | [12] 0.0106 µM
not listed: [14] | [15] | [17]
inactive: all other assays above

CC[C@H]1OC(=O)[C@H](C)[C@@H](O[C@H]2C[C@@](C)(OC)[C@@H](O)[C@H](C)O2)[C@H](C)[C@@H](O[C@@H]2O[C@H](C)C[C@H](N(C)C)[C@H]2O)[C@](C)(O)C[C@@H](C)[C@@H]2N[C@@H](COCCOC)O[C@@H]([C@H]2C)[C@]1(C)O
not listed: [11] | [14] | [15] | [16] | [17]
inactive: all other assays above

C=C1CC[C@H](O)CC1=C/C=C1\CCC[C@]2(C)[C@@H]([C@H](C)CC[C@@H](O)C(C)(C)O)CC[C@@H]12
active: [9] 21.3 µM | [10] 7.5 µM | [12] 13.3 µM
not listed: [11]
inactive: all other assays above

C[C@H](N)C(=O)N[C@@H](C)P(=O)(O)O
not listed: [13] | [14] | [15] | [17]
inactive: all other assays above

C/C=C1\NC(=O)[C@H]2CSSCC/C=C/[C@H](CC(=O)N[C@H](C(C)C)C(=O)N2)OC(=O)C(C(C)C)NC1=O (stereo not given in full)
active: [9] 2.39 µM | [10] 0.0013 µM | [11] 0.0012 µM | [13] 4.77 µM | [16] 7.5 µM
not listed: [12] | [17]
inactive: all other assays above

CCCCC[C@H](O)/C=C/[C@@H]1[C@H]2C/C(=C/CCCC(=O)O)O[C@H]2C[C@H]1O
not listed: [12] | [13] | [14] | [15] | [17]
inactive: all other assays above

COC(=O)CCC[N+](C)(C)C
not listed: [11] | [14] | [15] | [17]
inactive: all other assays above

CCc1ccc(S(=O)(=O)O)cc1
not listed: [11]
inactive: all other assays above

CCC(Oc1ccccc1)C(=O)N[C@@H]1C(=O)N2[C@@H]1SC(C)(C)[C@@H]2C(=O)O (stereo not given in full)
not listed: [11] | [14] | [15] | [17]
inactive: all other assays above

CC(CC(c1ccccc1)c1ccccc1)NC(C)(C)C (stereo not given)
active: [10] 10.6 µM | [12] 29.8 µM
not listed: [11] | [14] | [15] | [17]
inactive: all other assays above

CC1(C)C2CC[C@]3(C)[C@H](C(=O)C=C4[C@@H]5C[C@@](C)(C(=O)O)CC[C@]5(C)CC[C@]43C)[C@@]2(C)CC[C@@H]1O[C@H]1O[C@H](C(=O)O)[C@@H](O)[C@H](O)[C@H]1O[C@@H]1O[C@H](C(=O)O)[C@@H](O)[C@H](O)[C@H]1O (stereo not given in full)
not listed: [12] | [14] | [15] | [17]
inactive: all other assays above

CCC(=O)OCC(=O)[C@@]1(OC(=O)CC)[C@@H](C)C[C@H]2[C@@H]3CCC4=CC(=O)C=C[C@]4(C)[C@@]3(Cl)[C@@H](O)C[C@@]21C
active: [10] 13.3 µM | [11] 15 µM | [14] 0.0094 µM
not listed: [12] | [17]
inactive: all other assays above

CC1CC(OC(=O)C(O)c2ccccc2)CC(C)(C)C1 (stereo not given)
active: [10] 11.9 µM | [12] 21.1 µM
not listed: [11] | [14] | [15] | [17]
inactive: all other assays above

C=C1CC[C@@H]2[C@](C)(CO)[C@H](O)CC[C@@]2(C)[C@@H]1C/C=C1/C(=O)OC[C@H]1O
active: [10] 5.96 µM | [11] 8.41 µM
not listed: [12] | [13] | [15]
inactive: all other assays above

NC(Cc1ccccc1)C(=O)O (stereo not given)
not listed: [13] | [14] | [15] | [17]
inactive: all other assays above

S=C1SCN(Cc2ccccc2)CN1Cc1ccccc1
active: [10] 10.6 µM | [12] 13.3 µM
not listed: [11] | [14] | [15] | [16] | [17]
inactive: all other assays above

O=[N+]([O-])c1ccc(Oc2ccc(N=C=S)cc2)cc1
active: [10] 13.3 µM | [11] 23.7 µM | [12] 18.8 µM | [16] 26.6 µM
not listed: [13] | [14] | [15] | [17]
inactive: all other assays above

NCCC(=O)[N-][C@@H](Cc1cnc[nH]1)C(=O)O.[Zn]
not listed: [13] | [14] | [15] | [17]
inactive: all other assays above

CCOc1ccc(N=C(C)Nc2ccc(OCC)cc2)cc1
active: [10] 23.7 µM | [11] 23.7 µM | [12] 23.7 µM
not listed: [13] | [14] | [15] | [17]
inactive: all other assays above

CC1(C)S[C@@H]2[C@H](NC(=O)C(N)c3ccccc3)C(=O)N2[C@H]1C(=O)OC1OC(=O)c2ccccc21 (stereo not given in full)
not listed: [13] | [14] | [15] | [17]
inactive: all other assays above

CCCCCCCCCCCCCCCCCC(=O)OCC(C)O (stereo not given)
active: [16] 26.6 µM
not listed: [11] | [14] | [15] | [17]
inactive: all other assays above

CN(C)CCOc1ccccc1Cc1ccccc1 (tested in a mixture with another compound)
active: [10] 26.6 µM | [12] 29.8 µM
not listed: [11] | [14] | [15] | [17]
inactive: all other assays above

CN(CCO)CC(O)Cn1cnc2c1c(=O)n(C)c(=O)n2C (stereo not given) (tested in a mixture with another compound)
not listed: [11] | [14] | [15] | [17]
inactive: all other assays above

CN1c2cc(O)c(N=NC(N)=O)cc2CC1S(=O)(=O)O (stereo not given)
not listed: [11] | [14] | [15] | [17]
inactive: all other assays above

CNC(=O)c1c(I)c(C(=O)NCC(=O)Nc2c(I)c(C(=O)O)c(I)c(C(=O)NCCO)c2I)c(I)c(N(C)C(C)=O)c1I
not listed: [11] | [14] | [15] | [17]
inactive: all other assays above

CC1=C(C(=O)OCCN(Cc2ccccc2)c2ccccc2)C(c2cccc([N+](=O)[O-])c2)C(P2(=O)OCC(C)(C)CO2)=C(C)N1 (stereo not given)
active: [10] 29.8 µM | [12] 26.6 µM
not listed: [11] | [14] | [15] | [17]
inactive: all other assays above

NC(=O)c1ccc[n+]([C@@H]2O[C@H](COP(=O)([O-])OP(=O)(O)OC[C@H]3O[C@@H](n4cnc5c(N)ncnc54)[C@H](O)[C@@H]3O)[C@@H](O)[C@H]2O)c1
not listed: [12]
inactive: all other assays above

CNC(C)CCC=C(C)C (stereo not given)
active: [10] 23.7 µM | [11] 29.8 µM
not listed: [12] | [14] | [15] | [17]
inactive: all other assays above

CN1CCN(CCC=C2c3ccccc3Sc3ccc(S(=O)(=O)N(C)C)cc32)CC1
active: [10] 10.6 µM | [12] 16.8 µM | [13] 23.9 µM
not listed: [11] | [15] | [17]
inactive: all other assays above
